# FMDV antiviral – antivirals against foot and mouth disease virus; FMDV antiviral cell-based qHTS; Potency, µM (doses to about 57.9 µM), usual class: inhibitors; 410,000 tested, 1.2% active; calls by dose curve; tested in HEK293T cells; note: read-out not given here; nearly all actives have a fitted effect of over 45% in size
# Lassa entry inh – blocks Lassa virus binding to or entry into cells | Lassa virus pseudotype entry inhibition, cell reporter | Potency, µM (doses to about 37.9 µM), most hits filed as inhibitors | 300,000 tested, 1.2% active | AID 540256; calls by dose curve; tested in HEK293 cells; note: nearly all actives have a fitted effect of over 50% in size
# HCMV antiviral – inhibitors of human cytomegalovirus. HFF cells, HCMV-luciferase reporter, 72 h; active compounds read low. activity change, negative = inhibition, % at 57.5 µM. 410,000 tested, 4.5% active; in the data active = activity change below about -60%; inconclusive = no clear call, values can overlap the other calls; inactive = above about -39%
#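 After 16 h attachment at 37C, HFF cells received test compound and HCMV-luciferase (1 PFU/cell); reporter luminescence read 72 h later, data normalized against buffer-only and known inhibitor Salinomycin.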
# Vaccinia mCherry – inhibitors of vaccinia virus infection (mCherry reporter signal); Potency, µM (top dose mostly 36.5 µM), most hits filed as inhibitors; Vaccinia virus mCherry reporter infection, fluorescence; 310,000 tested, 0.63% active; calls by dose curve; tested in A549 cells; note: nearly all actives have a fitted effect of over 35% in size
# Vaccinia Venus – vaccinia inhibition (Venus reporter). Vaccinia virus Venus reporter expression, fluorescence. Potency, µM (series often up to 36.5 µM), most hits filed as inhibitors. 330,000 tested, 0.46% active. AID 720580; calls by dose curve; tested in A549 cells; note: nearly all actives have a fitted effect of over 30% in size
# MARV entry inh – Marburg virus entry inhibition | Marburg virus pseudotyped entry inhibition, cell reporter | AID 540276 | 300,000 tested, 1.8% active | Potency, µM (series often up to 37.8 µM), actives largely listed as inhibitors; calls by dose curve; tested in HEK293 cells
# Numbers stand for hits; i = inactive; ? = inconclusive; nt = not tested or not shown; ! = not active in a repeat; [ ] = dose if it differs, or a comment. This is a sample that favours compounds with a hit; in the whole collection about 6.5% have one here.
SMILES,FMDV antiviral,Lassa entry inh,HCMV antiviral,Vaccinia mCherry,Vaccinia Venus,MARV entry inh
Cc1ccc(CCNC(=O)c2cc3n(n2)CCCN(Cc2ccc(C)cc2)C3=O)cc1,i,?,i,i,i,nt
CN(C)c1ccc2cc3c(c(S(=O)(=O)c4ccccc4)c2c1)CCC3,nt,nt,i,nt,nt,nt
CCOc1ccc(C(=O)NCC(=O)OCc2c(F)cccc2Cl)cc1,i,i,-67,i,i,?
CC(=O)c1c(C)n(-c2ccccc2)c2ccc(O)cc12,i,i,-64,nt,nt,i
O=C(NC1CCS(=O)(=O)C1)Oc1ccc(Cl)cc1 (stereo unspecified),i,i,-106,nt,nt,i
COc1cc(OC)c(-c2c3cc(O)c(=O)cc-3oc3cc(O)c(O)cc23)cc1OC,?,i,?,i,i,4.61µM!
CN(Cc1ccccc1)C(=O)Nc1ccc2c(c1)N(C)C(=O)c1ccccc1S2,i,?,i,i,i,10µM
Cc1sc2cc3c(c(C(=O)c4ccccc4)[n+]2c1C)-c1cccc2cccc-3c12,14.1µM,?,-99.5,i,i,4.47µM
COc1ccc(-n2cc(C(=O)c3ccccc3O)cn2)cc1,i,4µM,i,i,i,?
Oc1cccc(N2CCN(c3cccc(O)c3)CC2)c1,nt,nt,i,nt,nt,nt
CCOC(=O)[C@@H](C)c1nc2ccccc2[nH]c1=O,nt,nt,nt,nt,nt,i
Cc1ccccc1-c1cc2c(c(OC3CCOC3)c1)OCCN(C(=O)Cn1cccn1)C2 (stereo unspecified),i,nt,nt,i,i,nt
Cc1cc(C)c(-n2c(SCc3nc4ccccc4s3)n[nH]c2=O)c(C)c1,35µM,?,i,i,i,?
Cc1cc(C(=O)COC(=O)c2ccc(O)cc2O)c(C)n1-c1ccc(OC(F)F)cc1,?,?,-63.4,i,i,7.94µM
CCCN1C(=O)C2=NC(C3CCCC3)=NC2N(CCC)C1=O (stereo unspecified),nt,nt,nt,nt,nt,i
O=C(C1=NC2=C(CCCC2)CC1)C1CCCCN1 (stereo unspecified),nt,nt,nt,nt,nt,i
C=CC[n+]1c(-c2ccc(OC)cc2)csc1NNC(=O)Nc1ccccc1,nt,?,?,i,i,i
Cc1cc(C)nc(NC(=O)Nc2ccc(F)cc2F)n1,i,nt,i,nt,nt,nt
CN(Cc1ccccc1)c1nc2c(c(=O)n(C)c(=O)n2C)n1CCCc1ccccc1,?,13µM,?,i,i,?
COc1ccccc1-n1c(=O)oc2ccc(Cl)cc2c1=O,i,?,-95,nt,13µM,?
C=CCN1C(=O)/C(=C/c2ccc(Br)s2)C(=O)NC1=S,31.6µM,nt,i,nt,nt,nt
CC1(C(=O)Nc2ccc3c(c2)OCO3)CCN1C(=O)Cc1ccc(-c2ccccc2)cc1 (stereo unspecified),i,nt,-81,?,i,nt
O=C(Nc1cccnc1)c1ccc([N+](=O)[O-])s1,i,nt,-84,nt,nt,nt
OC1(c2cccnc2)CCN(Cc2ccc3c(c2)CN(Cc2cccc4nccnc24)CCO3)CC1,i,nt,nt,i,i,nt
Cc1cc(N/N=C/c2ccccc2F)nc(NCc2ccccc2)n1,i,i,i,i,i,?
SMILES,FMDV antiviral,Lassa entry inh,HCMV antiviral,Vaccinia mCherry,Vaccinia Venus,MARV entry inh
Cc1cc(/C=C/c2ccc3cc(N(C)C)ccc3[n+]2C)c(C)n1-c1ccccc1,14.1µM,nt,nt,i,i,nt
COc1ccccc1N1CCN(C(=O)Cn2cnc3onc(-c4ccc(F)cc4)c3c2=O)CC1,i,i,i,i,i,nt
Cc1cnc(C)c(-c2cccc3c2OC(CNC(=O)c2cc(C)on2)C3)n1 (stereo unspecified),i,nt,nt,i,i,nt
COC(=O)/C=C/c1ccccc1S(=O)(=O)NC(C)C,nt,nt,nt,i,i,nt
COc1ccc2c(c1)Sc1ccccc1N2,i,i,-80.7,i,i,i
CC(=O)Nc1ccc(S(=O)(=O)N(C2=NCC(C)S2)c2ccccc2)cc1 (stereo unspecified),i,?,nt,nt,i,16µM
O=S1CCCS[C@@H]1c1cccnc1 (stereo partly specified),nt,nt,nt,nt,nt,i
Cc1ccc(NC(=O)N(C2=NCC(C)S2)c2ccccc2)cc1 (stereo unspecified),i,i,i,nt,nt,?
Cc1cccc(C)c1NC(=O)CSc1nccn1C,i,i,i,i,i,i
Cc1ccc2nc(-c3ccccn3)c(Nc3ccccc3C)n2c1,?,?,-100,6.3µM,?,i
O=C(Nc1ccc(Cl)cc1Cl)c1cc(S(=O)(=O)N2CCN(c3ccccc3F)CC2)ccc1F,i,i,-65,i,i,nt
CCn1c(=O)c(=O)[nH]c2cc(C(=O)NC3CCCc4ccccc43)ccc21 (stereo unspecified),i,?,i,nt,nt,21µM
C/C(=N\NC(=O)COc1ccc(C(C)(C)C)cc1)c1ccc(-n2ccnc2)cc1,?,?,i,?,?,i
Cc1cccc(OCc2cc(=O)n3c(-c4ccccc4)csc3n2)c1C,i,i,-102.8,i,i,?
COc1ccc(-n2c(C)cc(C(=O)COC(=O)c3ccc(O)cc3O)c2C)cc1,i,nt,-81.0,nt,nt,nt
O=C(NCCC(NS(=O)(=O)OCC(Cl)(Cl)Cl)c1ccccc1)C(F)(F)F (stereo unspecified),i,nt,i,?,i,nt
COc1ccc(CNCc2ccc3c(c2)n(C)c(=O)n3C)cc1,i,i,i,i,i,i
FC(F)(F)c1ccccc1-c1nc(NCc2cccnc2)c2ccccc2n1,i,nt,nt,nt,nt,nt
COc1cccc(-c2cccc3c2NC(=O)C3(C)Cc2cccc(F)c2)c1 (stereo unspecified),35µM,nt,i,i,i,nt
CC(C)S(=O)(=O)c1oc(-c2cccs2)nc1S(=O)(=O)c1ccc(F)cc1,22µM,?,-102,i[7.34 µM],i[7.34 µM],?
Cc1cc(Cl)c(OCCOCCN2CCCC(C)C2)c(Br)c1 (stereo unspecified),i,12.6µM,i,i,i,?
Cc1sc2ncnc(N3CCC(C(=O)Nc4ccc(OC(F)F)c(Cl)c4)CC3)c2c1C,?,nt,i,nt,nt,nt
COc1c2ccccc2nn1-c1ccc(I)cc1,nt,nt,i,nt,nt,nt
CC(=O)SC1CC2=CC(=O)CC[C@]2(C)C2CC[C@@]3(C)[C@@H](CC[C@@]34CCC(=O)O4)C12 (stereo partly specified),nt,nt,nt,nt,nt,i
CCc1cccc(NC(=O)Nc2ccc(Oc3ccc4nc(NC(=O)OC)[nH]c4c3)cc2)c1,nt,12.5µM,nt,nt,nt,nt
SMILES,FMDV antiviral,Lassa entry inh,HCMV antiviral,Vaccinia mCherry,Vaccinia Venus,MARV entry inh
O=c1[nH]c(O)c(/C=C2/C=CC(c3cc(Cl)ccc3Cl)=N2)c(=O)[nH]1,?,13µM,i,i,i,?
O=C(Nc1cccc(F)c1)c1ccc2oc(=O)n(Cc3ccccc3)c2c1,?,i,-68.4,i,i,nt
CC(=O)c1ccc(C(=O)N(CCCN(C)C)c2nc3c(C)c(C)ccc3s2)cc1,i,?,i,i,i,nt
CCc1cc(=O)oc2c3c(cc(OCC(=O)NCCCOC)c12)OC(C)(C)CC3,i,i,-69,i,i,i
Cc1cccc2cc(CN(CC3CCCO3)C(=O)C3CC3)c(N(C)C)nc12 (stereo unspecified),i,nt,nt,i,i,nt
O=C(NCc1ccccc1)C1=C[C@H](c2csc3ccccc23)C[C@H](OCc2ccc(CO)cc2)O1,i,nt,-61.0,i,?,nt

# Source: PubChem BioAssay (National Center for Advancing Translational Sciences (NCATS))
